Where “and” joins values, the source holds several entries; their conditions need not be identical. Equal values may be shown once. Screen size: about 140,000 compounds; about 80 (0.06%) were called active. No stated cut-off is given here; in the data, active means displacement above about 50%; inactive means the rest. Only a selection was taken, and actives are over-represented in it overall. Where a structure was tested more than once in an assay, its records may differ in their call.
Each compound was assayed against Heat shock 70 kDa protein 1A (Homo sapiens) (UniProt P0DMV8) (assay: Hsp70 inhibitors, probe displacement, primary screen, biochemical, fluorescence polarization (AID 583;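 further: plate controls were vehicle for no effect and reference ligand for full effect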)). Conditions: mP, at 20 µM, stronger effect = higher value.
Chain of Heat shock 70 kDa protein 1A (Homo sapiens) (P0DMV8 whole entry, looked up): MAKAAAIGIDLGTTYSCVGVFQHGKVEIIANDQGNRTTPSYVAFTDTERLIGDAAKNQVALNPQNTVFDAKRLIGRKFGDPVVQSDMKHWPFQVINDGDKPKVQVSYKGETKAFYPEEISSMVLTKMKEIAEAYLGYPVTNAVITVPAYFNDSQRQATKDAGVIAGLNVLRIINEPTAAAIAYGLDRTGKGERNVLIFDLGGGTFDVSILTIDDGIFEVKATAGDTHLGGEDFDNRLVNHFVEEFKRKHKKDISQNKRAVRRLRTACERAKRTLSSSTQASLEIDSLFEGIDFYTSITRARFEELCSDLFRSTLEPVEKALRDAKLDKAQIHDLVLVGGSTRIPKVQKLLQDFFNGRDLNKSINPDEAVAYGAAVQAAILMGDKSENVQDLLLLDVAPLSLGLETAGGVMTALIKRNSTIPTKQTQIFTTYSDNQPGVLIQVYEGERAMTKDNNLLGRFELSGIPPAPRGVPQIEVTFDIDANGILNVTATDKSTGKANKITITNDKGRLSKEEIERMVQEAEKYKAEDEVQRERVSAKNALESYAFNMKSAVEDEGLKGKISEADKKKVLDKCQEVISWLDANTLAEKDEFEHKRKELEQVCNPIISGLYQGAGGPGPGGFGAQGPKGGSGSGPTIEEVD
In the case of `C=CCN1C(=O)/C(=C\c2ccc(-c3ccc([N+](=O)[O-])cc3)o2)C(=O)NC1=S`, the displacement was 2.8% (inactive).
In the case of `Cc1cccc(C(NC(N)=O)c2ccccc2)c1` (configuration not stated), the displacement was 0.4% (inactive).
For `CCCn1c(=N)n(CC(=O)C(C)(C)C)c2ccccc21`, the displacement was 7.1% (inactive).
`COCCOC(=O)c1ccc(NC(=O)COc2ccc(C)cc2)cc1` was tested, and the displacement was 3.9% (inactive).
With `CN(C)c1ccc(/C=C2\NC(=O)c3ccccc3C2=O)cc1` the displacement was 2.7% (inactive).
In the case of `O=S(=O)(Nc1ccc(F)cc1)c1ccc2c(c1)Cc1cc(S(=O)(=O)Nc3ccc(F)cc3)ccc1-2`, the displacement was -0.8% (inactive).
With `COc1cc(C(=O)O)c(-n2c(C)ccc2C)cc1OC` the displacement was 6.6% (inactive).
In the case of `COc1cc(NC(=O)c2ccc3c(c2)OCCO3)ccc1NC(=O)c1ccco1`, the displacement was -0.4% (inactive).
`O=C1C2CC=C(c3ccccc3)CC2C(=O)N1c1ccc(Br)cc1` (configuration not stated) was tested, and the displacement was 60.4% (active).
With `O=C(COc1ccc([N+](=O)[O-])cc1)Nc1cccc(Cl)c1Cl` the displacement was 2.1% (inactive).
`O=C(CNC(=O)c1ccc(Cl)cc1Cl)c1ccccc1` was tested, and the displacement was 1.6% (inactive).
`O=C(O)c1ccc(-c2ccc(/C=C3\SC(=S)N(c4ccc([N+](=O)[O-])cc4)C3=O)o2)cc1` was tested, and the displacement was 55.5% (active).
With `CN(C)c1ccc(/C=C2/SC(N=Nc3c(O)[nH]c4ccccc34)=NC2=O)cc1` the displacement was 17.1% (inactive).
For `O=S(=O)(c1cc(Cl)cc(Cl)c1O)c1cc(Cl)cc(Cl)c1O`, the displacement was 8.8% (inactive).
In the case of `Cc1cccc(-c2cc3nc(C)cc(NCCCN(C)C)n3n2)c1`, the displacement was 4.1% (inactive).
With `O=C1NC(=O)N(c2ccc(Cl)cc2)C(=O)/C1=C/c1ccc(I)o1` the displacement was 15.2% (inactive).
For `Cc1ccc(C)n1-c1ccc(SCC(=O)O)cc1`, the displacement was 100% (active).
With `O=c1c2ccccc2nnn1CSc1nnc(-c2cccc(S(=O)(=O)N3CCCCC3)c2)o1` the displacement was -0.1% (inactive).
For `O=C(Cn1ncc2c1-c1ccccc1OC2)Nc1nc2ccccc2s1`, the displacement was 0% (inactive).
For `CCCOc1c(Cl)cc(/C=C2/SC(=S)NC2=O)cc1OC`, the displacement was 1.3% (inactive).
For `CC1CCCCN1c1nnc(N)s1` (configuration not stated), the displacement was 0.6% (inactive).
`CCOc1ccc(N(CC(=O)NC2CCCCC2)S(=O)(=O)c2ccc(Cl)cc2)cc1` was tested, and the displacement was 2.4% (inactive).
For `O=C1NC(=O)N(c2ccccc2F)C(=O)/C1=C/c1ccc(I)o1`, the displacement was 20.6% (inactive).
With `O=C(Nc1ccc2nc(-c3cccs3)c(-c3cccs3)nc2c1)NC1CC1` the displacement was 2.3% (inactive).
In the case of `COc1ccc(C2Nc3ccccc3NC3=C2C(=O)CC(c2ccc(Cl)cc2)C3)cc1` (configuration not stated), the displacement was -0.1% (inactive).
In the case of `O=C1/C(=C\c2ccc(-c3ccc([N+](=O)[O-])cc3)o2)SC(=S)N1c1ccc(O)cc1`, the displacement was 1.6% (inactive).
`O=C(CCCC(=O)N1CCCCC1)NCc1ccco1` was tested, and the displacement was -1.6% (inactive).
For `O=C(NC1CC1)C1CCCN(C(=O)Nc2ccc(F)cc2)C1` (configuration not stated), the displacement was -7.5% (inactive).
`Cc1ccc(-n2[nH]c(=O)c(/C=c3/c(C)c(C#N)c4nc5ccccc5n4c3=O)c2O)cc1C` was tested, and the displacement was 83% (active).
`CCOC(=O)c1sc2ncc([N+](=O)[O-])c(NC)c2c1N` was tested, and the displacement was -5.6% (inactive).
For `Cc1ccc(C)n1-c1ccc(CC(=O)O)cc1`, the displacement was 23.3% (inactive).
For `Cc1cc(NC(=O)c2ccc(-c3cccc(Cl)c3)o2)ccc1NC(=O)c1ccco1`, the displacement was -0.3% (inactive).
In the case of `CC1=C(C(=O)Nc2ccccn2)C(c2cccnc2)n2nnnc2N1` (configuration not stated), the displacement was 1.5% (inactive).
`COc1cc(/C=C2\SC(=Nc3ccc(C)c(Cl)c3)NC2=O)ccc1O` was tested, and the displacement was -0.7% (inactive).
With `Cc1ccc(C)n1-c1ccccc1C(=O)O` the displacement was 92.7% (active).
With `Cc1c(C(=O)N2CCc3ccccc3C2)sc2nc(-c3ccccc3)cn12` the displacement was 0.5% (inactive).
For `CCOC(=O)c1c(NC(=O)c2cccnc2)sc2c1CCCC2`, the displacement was 6.4% (inactive).
With `COC(=O)COc1ccc(/C=C2\C(=O)NC(=S)N(c3ccc(F)cc3)C2=O)cc1OC` the displacement was 2.8% (inactive).
With `COc1cccc(C2NC(=O)NC(C)=C2C(=O)OCCc2ccccc2)c1OC` (configuration not stated) the displacement was -3% (inactive).
With `COc1ccccc1/C=N/NC(=O)C(=O)NCc1ccccn1` the displacement was -2.8% (inactive).
With `Cc1cc(Cl)c2cc(C(=O)O)ccc2n1` the displacement was 2.8% (inactive).
`Cc1ccc(N=C2NC(=O)/C(=C/c3ccc(O)c([N+](=O)[O-])c3)S2)cc1Cl` was tested, and the displacement was 66.9% (active).
In the case of `Nc1ccc(S(=O)(=O)O)c2cccc(O)c12`, the displacement was 34.1% (inactive) and 73.7% (active).
For `CC1(C)OC(=O)C(=Cc2ccc(-c3ccc(Cl)cc3Cl)o2)C(=O)O1`, the displacement was -3.2% (inactive).
With `O=C1NC(=S)N(c2ccccc2F)C(=O)/C1=C/c1ccc(I)o1` the displacement was 81.7% (active).
For `COc1ccc(NC(=O)Cn2nc(C)c3ccccc3c2=O)cc1`, the displacement was -1% (inactive).
In the case of `CCOC(=O)c1c(C)nc(C)nc1NC(=O)c1ccccc1`, the displacement was 85.3% (active).
`O=C1C(=Cc2ccc(I)o2)C(=O)c2ccccc21` was tested, and the displacement was 10.7% (inactive).
In the case of `CCn1cc(Br)c(C(=O)Nc2ccc(OC)cc2)n1`, the displacement was 8.2% (inactive).
`CCOC(=O)c1c(C)nc(-c2ccccc2)nc1NC(C)=O` was tested, and the displacement was 0.2% (inactive) and 7.4% (inactive).
`O=C(Cn1nc(C(=O)O)c2ccccc2c1=O)NCC1CCCO1` (configuration not stated) was tested, and the displacement was -0.7% (inactive).
In the case of `Cc1ccc(-c2cc(C(=O)N/N=C/c3ccc([N+](=O)[O-])cc3)[nH]n2)cc1`, the displacement was 1.8% (inactive).
`O=C(O)c1cccc(N2C(=O)CCC2=O)c1` was tested, and the displacement was 3.8% (inactive).
For `Cc1ccc(N2C(=O)c3ccc(C(=O)O)cc3C2=O)c(C)c1`, the displacement was 0.7% (inactive).
With `Cc1ccc(C)n1-c1ccc(C(=O)O)c(O)c1` the displacement was 98.5% (active).
With `Cc1cc(I)c2c(c1)C1C=CCC1C(C(=O)O)N2` (configuration not stated) the displacement was 23.8% (inactive).
With `CCN(CC)CCCOc1c(Cl)cccc1Cl` the displacement was 0.3% (inactive).
For `Cc1ccc(NC(=O)c2ccccc2NC(=O)Cc2cccs2)cc1C`, the displacement was 3.6% (inactive).
With `Cc1ccc(-c2cc(C(=O)N/N=C/c3cccc([N+](=O)[O-])c3)[nH]n2)cc1` the displacement was 78.2% (active).
In the case of `O=C(c1coc(=O)c(Br)c1)N1CCCc2ccccc21`, the displacement was 6.5% (inactive).
In the case of `NC1=NC(=O)/C(=C/c2ccc(-c3cc([N+](=O)[O-])ccc3Cl)o2)S1`, the displacement was 75.9% (active).
In the case of `Cc1ccc(N2C(=O)NC(=O)/C(=C\c3ccc(I)o3)C2=O)cc1`, the displacement was 6.1% (inactive).
